Sampled rows, rich in hits. Any-hit rate of the full collection: about 6.8%.
MK inhibit – S. pneumoniae MK inhibitors, primary screen, biochemical, PK/LDH-coupled NADH absorbance. mevalonate kinase [Streptococcus pneumoniae D39]. inhibition, % at 10 µM. purified MK, PK/LDH-coupled NADH absorbance 340 nm. 65,000 compounds, 0.48% hits;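 active means ranked among the strongest by inhibition in the single 10 µM screen, a fixed top-ranked set picked for dose follow-up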
NADH enzymes – inhibitors of PK/LDH coupling enzymes, profiling panel, artefact control, biochemical, MLSMR library; AID 774, 2007; coupled PK/LDH NADH assays, four targets; 65,000 compounds, 0.02% hits; IC50, µM (series often up to 10 µM);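 active means single-dose screening hits from any of four coupled enzyme assays that gave an IC50 when retested across doses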;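 further: the DPM-DC format reads NADH fluorescence rather than 340 nm absorbance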
Spn DPM-DC inh – S. pneumoniae DPM-DC inhibitors, primary screen, biochemical, PK/LDH-coupled NADH fluorescence; purified DPM-DC; calls only at 10 µM; diphosphomevalonate decarboxylase (Streptococcus pneumoniae D39); 65,000 compounds, 0.49% hits; AID 556, 2006;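 active means the 320 compounds with the highest percent inhibition in the single-dose primary screen, excluding strongly autofluorescent ones, cut at about 32% in these data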;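 further: kinetic rate of NADH fluorescence loss reporting ADP formed by the decarboxylase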
PMK inhibit – S. pneumoniae PMK inhibitors, primary screen, biochemical, mevalonate pathway, pilot trial included | phosphomevalonate kinase (Streptococcus pneumoniae D39) | purified PMK, PK/LDH-coupled NADH absorbance 340 nm | inhibition, % at 10 µM | 65,000 compounds, 0.49% hits;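 active means top-ranked compounds by inhibition in the single 10 µM screen, taking a fixed number of the strongest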
A340 absorber – compound light absorbance at 340 nm, profiling panel, artefact control, biochemical, MLSMR library, data from PS, PMK, MK assays. compound absorbance at 340 nm, fold over control. fold change at 10 µM. 65,000 tested, under 10 active. AID 708, 2007;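 active means at 10 µM dose, initial 340 nm absorbance at least 2 fold that of control wells; inactive means change under 2 fold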;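 further: initial absorbance extrapolated from kinetic A340 decline of NADH oxidation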
Autofluor 339 – intrinsic fluorescence of library compounds, ex339/em460 – biochemical, MLSMR library, data from DPM-DC assay, artefact control, profiling panel; compound autofluorescence, ex339/em460 nm, NADH buffer; hits give high values; 1 = no-compound wells, NADH background; fluorescence fold increase at 10 µM; 65,000 compounds, 5.5% hits; AID 709, 2007;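 active means at 10 µM, mean starting fluorescence two-fold or more over control wells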;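 further: signal is the first read of a kinetic run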
Each line names hits and unclear results; the compound was inactive in the other large screens; [ ] = remark or other dose.

COc1cccc(OCC(=O)Nc2c(C(=O)Nc3ccc(OC)cc3OC)oc3ccccc23)c1	Autofluor 339 5 (not shown: Spn DPM-DC inh)
COc1ccc(NS(=O)(=O)c2cc(OC)ccc2NC(=O)c2cc(C)oc2C)cc1	none
Cc1ccc2nc3c(cc(C(=O)NCC4CCCO4)c(=N)n3CCCOC(C)C)c(=O)n2c1 (centres undefined)	Autofluor 339 3.7 (not shown: Spn DPM-DC inh)
COc1ccc(NC(=O)Cn2nnc(-c3ccccc3NC(=O)c3ccco3)n2)cc1	Autofluor 339 2.1
CC1(C)CC(=O)C2=C(C1)Nc1ccccc1NC2c1ccccn1 (centres undefined)	none
Cc1cccc(N2C(=O)CC(N(C(=O)c3ccco3)c3cccc(C)c3)C2=O)c1 (centres undefined)	none
Cc1cccc(-c2nc(CS(=O)CC(=O)NC3CCCC3)c(C)o2)c1 (centres undefined)	none
Oc1ccccc1Cn1c(-c2ccccc2O)nc2ccccc21	Autofluor 339 3.8 (not shown: Spn DPM-DC inh)
CCCCC(=O)Nc1ccccc1C#N	none
CN1C(=O)OC2(C)CCc3ccccc3C12C (centres undefined)	PMK inhibit 31
O=C1c2ccccc2NC(c2ccccc2)N1Cc1ccco1 (centres undefined)	Autofluor 339 2.2 (not shown: Spn DPM-DC inh)
O=C1CCCc2nc(N3CCc4ccccc43)ncc21	none
CCN(Cc1cc2cc(OC)ccc2[nH]c1=O)C(=O)c1ccncc1	none
O=C(NC(Cc1ccccc1)C(=O)OCC(=O)N1CCc2ccccc21)c1ccco1 (centres undefined)	none
COC(=O)c1ccc(C(=O)OC)c(NS(C)(=O)=O)c1	none
Cc1sc2nc3n(c(=O)c2c1C)NC(=O)CC3	none
CN(C)CCNc1oc(COc2ccc(-c3ccccc3)cc2)nc1C#N	none
CC(=O)c1ccc(-c2nc3ccccc3n2C)o1	Autofluor 339 3 (not shown: Spn DPM-DC inh)
COc1ccccc1NC(=O)c1nc[nH]c1C(=O)Nc1ccccc1OC	Autofluor 339 2.33
O=C1c2ccccc2NC(c2ccc(F)cc2)N1Cc1ccco1 (centres undefined)	Autofluor 339 3.8 (not shown: Spn DPM-DC inh)
CCCCn1c(NC(=O)CC)c(C#N)c2nc3ccccc3nc21	Autofluor 339 2.96 (not shown: Spn DPM-DC inh)
CCCCn1c(Cl)nc2c1c(=O)n(C)c(=O)n2C	MK inhibit 40.0
CCCN1CCN(C(c2cc3cc(OCC)ccc3[nH]c2=O)c2nnnn2C2CCCCC2)CC1 (centres undefined)	Autofluor 339 4.3 (not shown: Spn DPM-DC inh)
O=C(CSc1ccc2nnc(-c3cccc(F)c3)n2n1)NCC1CCCO1 (centres undefined)	Autofluor 339 2.1
COc1ccccc1C(=O)NCCC(=O)N1CC(=O)Nc2ccccc21	none
Cc1cnc(-c2nnc(N(C)C(=O)c3cnccn3)s2)cn1	none
CCCCn1c(=NC(=O)c2cccnc2)c(C(=O)OCC)cc2c(=O)n3ccccc3nc21	Autofluor 339 2.28 (not shown: Spn DPM-DC inh)
CCOc1cc2[nH]c(=O)n(CC3CCC(C(=O)NCCCOC)CC3)c(=O)c2cc1OCC (centres undefined)	Autofluor 339 2.1
CCOC(=O)Cc1c(C)nc2c(-c3cccc(Br)c3)c[nH]n2c1=O	Autofluor 339 2.2 (not shown: Spn DPM-DC inh)
Cc1csc2ncc(C(=O)NCc3ccccn3)c(=O)n12	Autofluor 339 2.1 (not shown: Spn DPM-DC inh)
COc1cc2ccccc2cc1C(=O)OCC(=O)N1CCOCC1	Autofluor 339 5.1 (not shown: Spn DPM-DC inh)
COc1ccc(C(=O)Nn2cc3c(c2-c2ccccc2)c(=O)n(C)c(=O)n3C)cc1	none
C=Cn1nc(C)c2ccccc2c1=O	none
Cc1ccc(-n2ncc3c(=O)n(CC(=O)Nc4cccc(Cl)c4)cnc32)cc1C	Autofluor 339 2.7
c1ccc2c(c1)oc1c(NCCCn3ccnc3)ncnc12	none
O=C(c1ccco1)N1CCN(c2nc3ccccc3n3nnnc23)CC1	none
O=C(CN1C(=O)c2cccc3cccc1c23)Nc1cccnc1	Autofluor 339 2.1
CCc1ccccc1N(C(=O)c1cccs1)C1C=CS(=O)(=O)C1 (centres undefined)	none
